MITF primary: blocks human microphthalmia-associated transcription factor | AlphaScreen MITF homodimerization, bead proximity signal | inhibition, % at 2.6 µM | hit rate 0.91% among 650,000 | AID 1259374; in the data active = inhibition above about 50%;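 note: 0% = vehicle wells with protein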
FBW7 act: human FBW7 E3 ligase activation, primary screen | Q969H0 | AlphaScreen FBW7–phospho-cyclin E peptide binding, activator screen | normalized activity (activation), % at 26.1 µM | hit rate 0.13% among 650,000; in the data active = normalized activity above about 1.9%;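 note: purified mutant Fbw7 with reduced substrate affinity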
GPR151 activ: activators of human GPR151; Q8TDV0; PathHunter beta-arrestin GPR151 cells, luminescence; activation, % at 11.2 µM; hit rate 1% among 650,000; AID 1508602; in the data active = activation above about 4.9%;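 note: 0% = median of compound wells and 100% = cells with positive control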
TEAD-YAP block: TEAD-YAP interaction inhibition | HEK-TIYL cells, TEAD-Gal4/YAP UAS-luciferase luminescence | inhibition, % at 9.12 µM | hit rate 1.4% among 640,000; in the data active = inhibition above about 32%;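 note: 0% = median of test compound wells and 100% = reference inhibitor wells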
GPR151 confirm: confirmation of human GPR151 activators. GPR151 PathHunter beta-arrestin cells, luminescence, 90 min; % of EA-reagent control over plate median. activation, % at 11.2 µM. 6,700 tested, under 10 active. shares compounds with GPR151 activ;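 active = mean percent activation across replicates above the confirmation screen cutoff of 4.91%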
GPR119 counter: GPR119 activation, counter-screen for GPR151 activators | shares compounds with GPR151 activ | GPR119 PathHunter beta-arrestin cells, luminescence, 90 min; 0 = compound-well median, 100 = enzyme-acceptor control | activation, % at 11.2 µM | hit rate 0.3% among 6,700;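 active = mean percent activation in the counterscreen above 29.09%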;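 note: counterscreen on off-target GPR119 to flag nonselective hits from the GPR151 activator screen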
Target sequence (Q8TDV5 whole entry, looked up): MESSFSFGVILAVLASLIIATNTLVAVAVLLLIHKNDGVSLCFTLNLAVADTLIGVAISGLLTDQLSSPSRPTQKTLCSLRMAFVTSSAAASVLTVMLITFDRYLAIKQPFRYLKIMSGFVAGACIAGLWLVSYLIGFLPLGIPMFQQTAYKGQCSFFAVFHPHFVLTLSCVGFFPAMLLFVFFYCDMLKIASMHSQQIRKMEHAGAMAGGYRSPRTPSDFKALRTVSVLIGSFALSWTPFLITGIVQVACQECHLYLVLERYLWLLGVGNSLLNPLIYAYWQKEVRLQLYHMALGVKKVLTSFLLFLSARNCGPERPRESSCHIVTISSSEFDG
* marks the source's active call; other numbers are inactive results; ! = a repeat was not active. An excerpt weighted towards active compounds, which were near 3.5% of everything screened.

`COc1ccc2c(c1)c(=O)oc1cc(OCC(=O)O)ccc12` gave MITF primary 3.8, FBW7 act 0.0, GPR151 activ 0.5 and TEAD-YAP block 1.9.
`COc1ccc(N2C(=O)c3ccccc3NC2c2cccc([N+](=O)[O-])c2)cc1` (centres undefined) gave MITF primary 17.3, FBW7 act 0.6, GPR151 activ -1.2 and TEAD-YAP block -23.1.
`COc1ccc(Nc2nc(C)cc(NCC3CCCO3)n2)cc1` (centres undefined) gave MITF primary 3.9, FBW7 act -0.1, GPR151 activ 1.5 and TEAD-YAP block -0.5.
For COc1ccc(/C=C2/c3ccccc3-c3nc4ccccc4cc32)cc1OC the results were MITF primary 8.2, FBW7 act 0.1, GPR151 activ 1.5 and TEAD-YAP block -10.8.
`O=C(C1=C(O)C(=O)N(c2nccs2)C1c1cccs1)c1cccs1` (centres undefined) gave MITF primary 33.3, FBW7 act 0.0, GPR151 activ -1.2 and TEAD-YAP block -4.1.
COc1ccc(C(O)CN2C3=NCCCN3c3ccccc32)cc1 (centres undefined) was read as MITF primary -17.7, FBW7 act -0.1, GPR151 activ 5.1*, TEAD-YAP block -2.2, GPR151 confirm 0.8 and GPR119 counter 19.4.
COCCNC(=O)[C@@H]1C[C@H](NCc2ccccc2)CN1Cc1ccccc1Cl was read as MITF primary 5.0, FBW7 act 1.0, GPR151 activ 8.5*, TEAD-YAP block -3.9, GPR151 confirm -0.3 and GPR119 counter 0.5.
For CCN(CC)CCNCC(=O)N1CCCc2ccccc21 the results were MITF primary 19.5, FBW7 act 0.0, GPR151 activ 8.3*, TEAD-YAP block 4.7, GPR151 confirm -0.3 and GPR119 counter -0.2.
Screening COc1cc(C(=O)Nc2nnc(Cc3ccccc3)s2)cc(OC)c1OC returned MITF primary 0.2, FBW7 act 0.2, GPR151 activ -0.8 and TEAD-YAP block 2.9.
Screening CCOC(=O)NNC(=O)Nc1ccc(Br)cc1 returned MITF primary -16.4, FBW7 act 0.1, GPR151 activ 0.3 and TEAD-YAP block 4.2.
CCOCCCNC(=O)Cn1ncc2c1-c1cc(C)ccc1OC2 was read as MITF primary 4.8, FBW7 act -0.1, GPR151 activ 0.4 and TEAD-YAP block 5.0.
`Nc1cc(-c2ccccc2)nn1Cc1cccc(Cl)c1` gave MITF primary -3.5, FBW7 act 0.1, GPR151 activ -0.4 and TEAD-YAP block 9.0.
O=C(NCCc1nc(-c2ccncc2)n[nH]1)C1(c2ccccc2)CCCC1 was read as MITF primary 4.3, FBW7 act 0.0, GPR151 activ 5.9*, TEAD-YAP block 4.8, GPR151 confirm 0.3 and GPR119 counter 6.5.
COC(=O)Nc1ccc(S(=O)(=O)N2CCCC(C(=O)O)C2)cc1 (centres undefined) was read as MITF primary 2.7, FBW7 act 0.1, GPR151 activ 11.3*, TEAD-YAP block 2.4, GPR151 confirm -0.4 and GPR119 counter -9.0.
Screening O=S(=O)(NC1CCN(Cc2ccccc2)CC1)c1ccc(F)c(F)c1 returned MITF primary 13.7, FBW7 act 0.7, GPR151 activ 7.1*, TEAD-YAP block 7.7, GPR151 confirm 0.9 and GPR119 counter -2.7.
CCCNc1cc(-c2csc3ccccc23)nc(N)n1 was read as MITF primary 2.7, FBW7 act -0.1, GPR151 activ 0.1 and TEAD-YAP block 5.3.
For Cc1ccc(-c2c3c(nc4sc(C(=O)Nc5ccccc5)c(N)c24)CCCC3)cc1 the results were MITF primary -16.9, FBW7 act -0.1, GPR151 activ -1.6 and TEAD-YAP block 2.2.
For COCC(=O)NCC1CCC2(CCN(C/C(C)=C/c3ccccc3)CC2)O1 (centres undefined) the results were MITF primary -4.3, FBW7 act -0.1, GPR151 activ 5.1*, TEAD-YAP block 4.9, GPR151 confirm 0.7 and GPR119 counter 10.0.
`c1ccc(-n2nnnc2CSc2nc3ccccc3o2)cc1` gave MITF primary -6.2, FBW7 act 0.0, GPR151 activ 6.6*, TEAD-YAP block 6.0, GPR151 confirm 0.4 and GPR119 counter 1.8.
For Cn1cc(CCC(=O)NC2CCN(Cc3ccccc3)CC2)c2ccccc21 the results were MITF primary 1.3, FBW7 act -0.2, GPR151 activ 5.9*, TEAD-YAP block -4.1, GPR151 confirm 2.0 and GPR119 counter 1.3.
